Measurements as given in ChEMBL document CHEMBL2218924, “A broad activity screen in support of a chemogenomic map for kinase signalling research and drug discovery” (Biochem J, 2013).

Legend:
[1] = molecular target: Vascular endothelial growth factor receptor 3 (Homo sapiens) (UniProt P35916); conditions: at 10 µM
[2] = molecular target: Macrophage colony-stimulating factor 1 receptor (Homo sapiens) (UniProt P07333); conditions: at 1 µM
[3] = molecular target: Macrophage colony-stimulating factor 1 receptor (Homo sapiens) (UniProt P07333); conditions: at 10 µM
[4] = molecular target: Tyrosine-protein kinase Fyn (Homo sapiens) (UniProt P06241); conditions: at 1 µM
Chain of Tyrosine-protein kinase Fyn (Homo sapiens) (P06241 2-537 limits assumed): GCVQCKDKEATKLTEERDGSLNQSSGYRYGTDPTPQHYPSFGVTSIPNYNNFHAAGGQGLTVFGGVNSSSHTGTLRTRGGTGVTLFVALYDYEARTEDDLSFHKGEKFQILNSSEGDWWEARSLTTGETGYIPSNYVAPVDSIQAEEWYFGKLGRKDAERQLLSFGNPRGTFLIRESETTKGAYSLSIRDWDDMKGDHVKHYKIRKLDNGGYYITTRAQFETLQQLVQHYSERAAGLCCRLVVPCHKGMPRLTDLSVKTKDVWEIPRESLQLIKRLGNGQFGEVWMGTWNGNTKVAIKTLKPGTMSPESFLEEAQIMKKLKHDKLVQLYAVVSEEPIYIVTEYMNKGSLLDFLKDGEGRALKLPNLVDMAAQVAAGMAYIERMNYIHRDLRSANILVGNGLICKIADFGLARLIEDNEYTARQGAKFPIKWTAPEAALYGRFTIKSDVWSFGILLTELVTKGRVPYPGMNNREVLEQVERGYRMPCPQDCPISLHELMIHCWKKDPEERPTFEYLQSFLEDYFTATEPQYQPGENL

[5] = molecular target: Tyrosine-protein kinase Fyn (Homo sapiens) (UniProt P06241); conditions: at 10 µM
[6] = molecular target: T1, Mitogen-activated protein kinase kinase kinase kinase 2 (Homo sapiens) (UniProt Q12851); conditions: at 1 µM
T1 sequence (whole entry): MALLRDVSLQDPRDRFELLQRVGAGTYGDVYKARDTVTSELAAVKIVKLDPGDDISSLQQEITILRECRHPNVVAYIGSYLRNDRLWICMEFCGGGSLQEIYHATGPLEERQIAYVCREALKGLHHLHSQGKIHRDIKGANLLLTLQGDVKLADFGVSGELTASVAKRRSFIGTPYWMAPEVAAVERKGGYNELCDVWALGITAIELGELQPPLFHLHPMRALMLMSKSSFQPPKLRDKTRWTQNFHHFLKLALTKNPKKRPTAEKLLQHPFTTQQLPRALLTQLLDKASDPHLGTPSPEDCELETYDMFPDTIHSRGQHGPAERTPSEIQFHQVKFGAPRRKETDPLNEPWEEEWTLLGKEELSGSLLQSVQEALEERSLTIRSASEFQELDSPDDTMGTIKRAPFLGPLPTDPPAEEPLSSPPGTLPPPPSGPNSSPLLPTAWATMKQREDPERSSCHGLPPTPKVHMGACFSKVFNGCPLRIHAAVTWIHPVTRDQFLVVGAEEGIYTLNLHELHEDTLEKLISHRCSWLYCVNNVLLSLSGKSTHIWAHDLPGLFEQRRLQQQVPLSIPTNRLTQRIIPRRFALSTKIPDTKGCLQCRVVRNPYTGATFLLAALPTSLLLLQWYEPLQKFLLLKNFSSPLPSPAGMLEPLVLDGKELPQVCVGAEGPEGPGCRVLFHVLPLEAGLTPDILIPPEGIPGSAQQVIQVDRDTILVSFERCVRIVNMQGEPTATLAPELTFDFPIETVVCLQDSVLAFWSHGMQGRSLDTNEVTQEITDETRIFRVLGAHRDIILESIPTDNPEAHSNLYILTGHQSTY

[7] = molecular target: T1, Mitogen-activated protein kinase kinase kinase kinase 2 (Homo sapiens); conditions: at 10 µM
[8] = molecular target: G protein-coupled receptor kinase 5 (Homo sapiens) (UniProt P34947); conditions: at 10 µM
Chain of G protein-coupled receptor kinase 5 (Homo sapiens) (P34947 whole entry, looked up): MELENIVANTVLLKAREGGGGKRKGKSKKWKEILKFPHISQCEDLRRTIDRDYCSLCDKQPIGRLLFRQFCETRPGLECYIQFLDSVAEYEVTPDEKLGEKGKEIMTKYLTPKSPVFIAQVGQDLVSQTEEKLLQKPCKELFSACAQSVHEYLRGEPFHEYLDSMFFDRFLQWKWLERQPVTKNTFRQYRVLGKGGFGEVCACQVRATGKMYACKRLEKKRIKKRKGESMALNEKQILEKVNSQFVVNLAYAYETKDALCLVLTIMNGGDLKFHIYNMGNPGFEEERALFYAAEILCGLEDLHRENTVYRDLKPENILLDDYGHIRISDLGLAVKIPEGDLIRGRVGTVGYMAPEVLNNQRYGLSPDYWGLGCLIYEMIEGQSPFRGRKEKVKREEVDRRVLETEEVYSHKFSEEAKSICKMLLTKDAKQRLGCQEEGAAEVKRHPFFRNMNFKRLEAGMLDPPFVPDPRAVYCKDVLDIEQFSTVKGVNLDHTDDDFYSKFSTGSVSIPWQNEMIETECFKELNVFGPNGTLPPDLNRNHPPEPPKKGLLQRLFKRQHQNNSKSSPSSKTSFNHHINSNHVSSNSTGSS

[9] = molecular target: G protein-coupled receptor kinase 6 (Homo sapiens) (UniProt P43250); conditions: at 10 µM
[10] = molecular target: T2, Rhodopsin kinase GRK7 (Homo sapiens) (UniProt Q8WTQ7); conditions: at 1 µM
T2 sequence (whole entry): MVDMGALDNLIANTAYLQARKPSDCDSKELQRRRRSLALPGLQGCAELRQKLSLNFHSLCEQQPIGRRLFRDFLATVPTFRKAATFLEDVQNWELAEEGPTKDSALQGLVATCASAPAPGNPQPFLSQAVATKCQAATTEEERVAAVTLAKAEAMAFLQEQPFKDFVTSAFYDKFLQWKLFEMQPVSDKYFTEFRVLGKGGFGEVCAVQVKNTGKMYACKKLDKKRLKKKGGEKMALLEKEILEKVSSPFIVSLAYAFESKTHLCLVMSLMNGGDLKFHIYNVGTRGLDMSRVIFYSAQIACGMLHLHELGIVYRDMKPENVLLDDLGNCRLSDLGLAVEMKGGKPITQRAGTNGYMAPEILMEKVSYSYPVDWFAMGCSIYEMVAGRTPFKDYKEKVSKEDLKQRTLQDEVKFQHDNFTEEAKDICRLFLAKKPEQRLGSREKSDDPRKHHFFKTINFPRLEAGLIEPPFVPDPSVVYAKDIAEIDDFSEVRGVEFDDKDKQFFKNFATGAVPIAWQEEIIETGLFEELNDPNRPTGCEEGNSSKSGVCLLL

[11] = molecular target: T2, Rhodopsin kinase GRK7 (Homo sapiens); conditions: at 10 µM
[12] = molecular target: Glycogen synthase kinase-3 alpha (Homo sapiens) (UniProt P49840); conditions: at 1 µM
Chain of Glycogen synthase kinase-3 alpha (Homo sapiens) (P49840 2-483 limits assumed): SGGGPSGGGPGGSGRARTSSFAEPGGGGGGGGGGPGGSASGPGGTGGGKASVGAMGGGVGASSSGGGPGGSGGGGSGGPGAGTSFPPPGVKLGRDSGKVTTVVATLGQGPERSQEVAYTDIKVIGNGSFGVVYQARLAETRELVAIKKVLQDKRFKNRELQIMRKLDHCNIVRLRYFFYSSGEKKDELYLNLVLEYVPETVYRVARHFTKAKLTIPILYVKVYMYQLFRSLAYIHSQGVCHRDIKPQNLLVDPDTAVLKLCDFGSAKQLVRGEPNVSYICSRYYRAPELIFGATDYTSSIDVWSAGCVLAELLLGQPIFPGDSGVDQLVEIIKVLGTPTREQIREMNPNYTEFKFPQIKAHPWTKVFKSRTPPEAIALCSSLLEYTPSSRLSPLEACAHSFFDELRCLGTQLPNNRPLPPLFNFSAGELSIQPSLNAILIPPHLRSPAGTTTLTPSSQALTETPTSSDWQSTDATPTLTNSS

[13] = molecular target: Glycogen synthase kinase-3 alpha (Homo sapiens) (UniProt P49840); conditions: at 10 µM
[14] = molecular target: Glycogen synthase kinase-3 beta (Homo sapiens) (UniProt P49841); conditions: at 1 µM
Chain of Glycogen synthase kinase-3 beta (Homo sapiens) (P49841 whole entry, looked up): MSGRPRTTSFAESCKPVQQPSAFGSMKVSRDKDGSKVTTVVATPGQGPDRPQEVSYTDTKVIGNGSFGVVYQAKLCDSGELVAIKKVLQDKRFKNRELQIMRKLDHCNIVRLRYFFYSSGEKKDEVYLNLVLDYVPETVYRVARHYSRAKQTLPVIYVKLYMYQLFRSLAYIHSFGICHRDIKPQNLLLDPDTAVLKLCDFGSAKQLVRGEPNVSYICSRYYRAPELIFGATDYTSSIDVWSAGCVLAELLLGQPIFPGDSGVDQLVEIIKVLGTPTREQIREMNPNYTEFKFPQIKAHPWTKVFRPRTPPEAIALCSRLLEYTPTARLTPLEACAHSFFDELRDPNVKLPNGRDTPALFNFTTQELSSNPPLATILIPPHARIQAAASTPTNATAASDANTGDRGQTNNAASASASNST

[15] = molecular target: Glycogen synthase kinase-3 beta (Homo sapiens) (UniProt P49841); conditions: at 10 µM
[16] = molecular target: Homeodomain-interacting protein kinase 1 (Homo sapiens) (UniProt Q86Z02); conditions: at 1 µM
[17] = molecular target: Homeodomain-interacting protein kinase 1 (Homo sapiens) (UniProt Q86Z02); conditions: at 10 µM
[18] = molecular target: Homeodomain-interacting protein kinase 2 (Homo sapiens) (UniProt Q9H2X6); conditions: at 1 µM
Chain of Homeodomain-interacting protein kinase 2 (Homo sapiens) (Q9H2X6 whole entry, looked up): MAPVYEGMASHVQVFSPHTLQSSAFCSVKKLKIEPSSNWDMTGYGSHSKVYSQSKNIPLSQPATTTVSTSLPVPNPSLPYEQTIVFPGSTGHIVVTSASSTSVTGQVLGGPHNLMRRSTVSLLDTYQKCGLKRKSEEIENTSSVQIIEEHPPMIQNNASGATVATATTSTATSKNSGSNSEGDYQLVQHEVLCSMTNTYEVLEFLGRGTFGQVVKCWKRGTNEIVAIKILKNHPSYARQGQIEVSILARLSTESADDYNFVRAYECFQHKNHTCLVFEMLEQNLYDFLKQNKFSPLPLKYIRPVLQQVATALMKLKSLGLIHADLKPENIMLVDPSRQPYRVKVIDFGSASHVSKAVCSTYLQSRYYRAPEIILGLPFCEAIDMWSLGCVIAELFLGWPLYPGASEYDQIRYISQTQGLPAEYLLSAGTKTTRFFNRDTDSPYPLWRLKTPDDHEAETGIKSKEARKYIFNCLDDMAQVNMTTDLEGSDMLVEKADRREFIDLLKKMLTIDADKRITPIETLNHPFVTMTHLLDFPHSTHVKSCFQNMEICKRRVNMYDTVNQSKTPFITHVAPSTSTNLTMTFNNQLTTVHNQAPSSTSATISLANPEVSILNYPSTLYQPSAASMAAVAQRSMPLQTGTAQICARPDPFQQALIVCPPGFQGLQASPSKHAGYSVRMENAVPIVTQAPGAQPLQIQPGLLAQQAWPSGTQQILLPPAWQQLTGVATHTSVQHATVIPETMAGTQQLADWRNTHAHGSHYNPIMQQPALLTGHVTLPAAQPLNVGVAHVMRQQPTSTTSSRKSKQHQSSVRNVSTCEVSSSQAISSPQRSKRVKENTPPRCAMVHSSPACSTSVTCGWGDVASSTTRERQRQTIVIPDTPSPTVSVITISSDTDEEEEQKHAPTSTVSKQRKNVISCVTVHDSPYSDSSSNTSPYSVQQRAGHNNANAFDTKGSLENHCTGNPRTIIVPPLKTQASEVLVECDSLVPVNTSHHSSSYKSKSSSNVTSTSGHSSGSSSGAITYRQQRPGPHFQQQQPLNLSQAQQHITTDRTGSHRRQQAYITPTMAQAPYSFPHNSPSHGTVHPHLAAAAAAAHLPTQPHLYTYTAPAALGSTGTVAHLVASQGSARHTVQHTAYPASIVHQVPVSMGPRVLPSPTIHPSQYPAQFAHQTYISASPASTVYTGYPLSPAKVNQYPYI

[19] = molecular target: Homeodomain-interacting protein kinase 2 (Homo sapiens) (UniProt Q9H2X6); conditions: at 10 µM
[20] = molecular target: Homeodomain-interacting protein kinase 3 (Homo sapiens) (UniProt Q9H422); conditions: at 1 µM

Chain of Vascular endothelial growth factor receptor 3 (Homo sapiens) (P35916 whole entry): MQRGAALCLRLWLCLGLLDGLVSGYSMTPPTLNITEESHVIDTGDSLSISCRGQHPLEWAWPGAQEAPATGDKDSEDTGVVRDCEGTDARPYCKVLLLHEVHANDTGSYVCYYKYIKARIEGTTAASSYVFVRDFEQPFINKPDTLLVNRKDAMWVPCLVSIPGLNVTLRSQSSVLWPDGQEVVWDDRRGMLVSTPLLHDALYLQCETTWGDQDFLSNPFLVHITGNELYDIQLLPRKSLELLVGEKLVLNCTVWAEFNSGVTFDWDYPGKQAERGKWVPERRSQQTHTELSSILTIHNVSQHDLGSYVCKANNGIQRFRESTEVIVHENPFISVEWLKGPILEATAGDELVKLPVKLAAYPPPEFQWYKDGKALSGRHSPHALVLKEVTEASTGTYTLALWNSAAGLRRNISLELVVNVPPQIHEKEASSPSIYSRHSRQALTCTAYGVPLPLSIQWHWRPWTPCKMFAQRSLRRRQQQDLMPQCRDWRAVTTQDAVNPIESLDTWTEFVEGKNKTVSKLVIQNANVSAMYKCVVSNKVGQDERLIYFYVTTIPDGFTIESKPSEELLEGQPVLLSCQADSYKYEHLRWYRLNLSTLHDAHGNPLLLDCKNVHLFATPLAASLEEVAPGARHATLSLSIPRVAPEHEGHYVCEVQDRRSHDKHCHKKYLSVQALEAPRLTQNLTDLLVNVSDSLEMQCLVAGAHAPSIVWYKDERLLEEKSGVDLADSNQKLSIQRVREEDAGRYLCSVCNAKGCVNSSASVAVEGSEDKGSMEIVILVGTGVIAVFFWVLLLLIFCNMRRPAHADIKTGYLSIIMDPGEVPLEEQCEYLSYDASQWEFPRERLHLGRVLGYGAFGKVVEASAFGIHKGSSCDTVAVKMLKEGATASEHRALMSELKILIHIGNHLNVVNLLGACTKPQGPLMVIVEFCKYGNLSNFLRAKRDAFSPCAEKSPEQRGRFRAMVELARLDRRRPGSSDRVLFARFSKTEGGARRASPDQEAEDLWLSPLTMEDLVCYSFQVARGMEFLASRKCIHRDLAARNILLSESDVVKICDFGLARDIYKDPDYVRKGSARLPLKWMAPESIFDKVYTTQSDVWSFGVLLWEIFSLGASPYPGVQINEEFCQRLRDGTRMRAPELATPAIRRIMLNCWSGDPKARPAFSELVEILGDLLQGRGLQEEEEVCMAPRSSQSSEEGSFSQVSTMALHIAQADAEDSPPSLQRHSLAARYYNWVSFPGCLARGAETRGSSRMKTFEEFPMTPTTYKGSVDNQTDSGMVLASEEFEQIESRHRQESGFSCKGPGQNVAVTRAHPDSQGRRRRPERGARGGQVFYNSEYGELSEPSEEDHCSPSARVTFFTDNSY

| Compound | residual activity [1] | residual activity [2] | residual activity [3] | residual activity [4] | residual activity [5] | residual activity [6] | residual activity [7] | residual activity [8] | residual activity [9] | residual activity [10] | residual activity [11] | residual activity [12] | residual activity [13] | residual activity [14] | residual activity [15] | residual activity [16] | residual activity [17] | residual activity [18] | residual activity [19] | residual activity [20] |
| --- | --- | --- | --- | --- | --- | --- | --- | --- | --- | --- | --- | --- | --- | --- | --- | --- | --- | --- | --- | --- |
| Cn1cnc2cc3c(Nc4cccc(Br)c4)ncnc3cc21 | 8% | 94% | 37% | 67% | 34% | 86% | 70% | 93% | 96% | 100% | 86% | 103% | 105% | 102% | 82% | 96% | 105% | 102% | 92% | 95% |
| Nc1n[nH]c2nnc(-c3c(-c4ccccc4)nn4ccccc34)cc12 | 23% | 67% | 28% | 71% | 52% | 67% | 24% | 99% | 89% | 83% | 81% | 77% | 30% | 89% | 49% | 105% | 95% | 103% | 95% | 97% |
| Nc1ccc2ncnc(NCCc3ccc(Oc4ccccc4)cc3)c2c1 | 6% | 72% | – | 75% | 66% | 72% | 68% | 97% | 95% | 110% | 88% | 94% | 89% | 103% | 119% | 115% | 97% | 77% | 70% | 92% |
| Nc1nc(Nc2ccc(S(N)(=O)=O)cc2)nn1C(=S)Nc1c(F)cccc1F | -1% | 5% | 0% | 6% | -1% | 1% | -1% | 30% | – | – | – | 3% | 2% | 4% | 0% | 30% | 47% | 12% | 0% | 25% |
| N#CCCc1ccc2c(c1)-c1[nH]c3ccc([N+](=O)[O-])cc3c1CC(=O)N2 | 2% | 24% | 19% | 17% | 1% | 2% | 2% | – | – | – | – | 1% | 0% | -3% | 0% | – | – | 64% | 24% | – |
| O=[N+]([O-])c1ccc(-c2nc(-c3ccc(F)cc3)c(-c3ccncc3)[nH]2)cc1 | 71% | 81% | 54% | 82% | 70% | 99% | 91% | 105% | 94% | 108% | 92% | 99% | 84% | 73% | 83% | 111% | – | 107% | 100% | 110% |
| CCN(CC)C(=O)c1ccc(Nc2nc(OCC3CCCCC3)c3nc[nH]c3n2)cc1 | 0% | 1% | 2% | 35% | 5% | 33% | 3% | – | – | 97% | 78% | 72% | 15% | 75% | 26% | – | – | – | 28% | 99% |
| COc1cc2ncc(-c3ccccc3)nc2cc1OC | 17% | 30% | 7% | – | 84% | 96% | 90% | – | 91% | – | – | – | – | 93% | 138% | – | – | 96% | 97% | 100% |
| COc1cccc(-c2cc(=O)c3ccccc3o2)c1N | 80% | 114% | 88% | 93% | 39% | 91% | 82% | 102% | 96% | 96% | 97% | – | 77% | 106% | 103% | 112% | 92% | 109% | 95% | 99% |
| COc1cc2ncnc(Nc3ccc(Oc4ccccc4)cc3)c2cc1OC | 0% | 49% | 53% | 2% | 0% | – | – | 104% | 88% | 103% | 92% | 91% | 178% | 84% | 97% | 102% | 106% | 99% | 99% | 94% |
| C[C@@H](N)[C@H]1CC[C@H](C(=O)Nc2ccncc2)CC1 | 104% | 98% | 110% | 111% | 112% | – | 88% | 90% | 106% | 97% | 89% | 75% | 68% | 105% | 84% | 102% | 109% | 103% | 101% | 91% |
| COc1cc2ncnc(Nc3ccc(O)c(Br)c3)c2cc1OC | 2% | 63% | 22% | 49% | 9% | 52% | 18% | 89% | 78% | 75% | 69% | 116% | 108% | 89% | 86% | 97% | 104% | 87% | 75% | 95% |
| Cc1cncc2cccc(S(=O)(=O)N3CCCN(C(=O)CN)C[C@H]3C)c12 | 51% | 73% | 78% | 93% | 78% | 82% | 46% | 68% | 51% | 79% | 28% | – | – | – | – | 94% | – | – | – | – |
| COc1cc2ncnc(N3CCN(C(=O)Nc4ccc(Oc5ccccc5)cc4)CC3)c2cc1OC | 7% | 7% | 2% | 84% | 82% | 80% | 69% | 93% | 82% | 80% | 82% | 103% | 146% | 99% | 148% | 96% | 96% | 95% | 77% | 95% |
